Source: PubChem BioAssay (Tox21)
Active and inactive are the calls of the source. Where a call stands in place of a potency, no number is given. Unless noted, the call rests on the fitted dose curve; in most records, active means well fitted curve in the direction sought with a large enough effect in the repeat runs; inconclusive means weak or mixed curves; inactive means no such curve, though single readings can be large; an effect the other way counts as inactive or inconclusive.

Legend:
[1] = qHTS assay for identifying genotoxic compounds that show differential cytotoxicity against isogenic chicken DT40 cell lines with known DNA damage response pathways - wild type cell line (AID 743012); further: nearly all actives have a fitted effect of over 60% in size; further: potency means the concentration at half of the fitted maximal effect
Method in brief: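 First, wild type DT40 cells were plated at 300 per well and equilibrated about 0.5 h at 37 C/5% CO2. Next, compounds in DMSO were added and exposure lasted 40 h. Finally, CellTiter-Glo was added for 30 min at room temperature and luminescence recorded.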

[2] = qHTS assay for identifying genotoxic compounds that show differential cytotoxicity against isogenic chicken DT40 cell lines with known DNA damage response pathways - Rev3 mutant cell line (AID 743014); further: nearly all actives have a fitted effect of over 55% in size; further: potency means the concentration at half of the fitted maximal effect
[3] = qHTS assay for identifying genotoxic compounds that show differential cytotoxicity against isogenic chicken DT40 cell lines with known DNA damage response pathways - Rad54/Ku70 mutant cell line (AID 743015); further: nearly all actives have a fitted effect of over 60% in size; further: potency means the concentration at half of the fitted maximal effect
[4] = qHTS assay to identify small molecule antagonists of the androgen receptor (AR) signaling pathway using the MDA cell line - cell viability counter screen (AID 743041; further: nearly all actives have a fitted effect of over 45% in size; further: potency means the concentration at half of the fitted maximal effect)
Method in brief: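 MDA-kb2 AR-luc human breast carcinoma cells (MMTV-luciferase, AR/GR responsive) were treated with compounds plus R1881 agonist for 16 h at 37 °C. Viability was read as CellTiter-Fluor fluorescence in the same wells as the reporter assay.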

[5] = qHTS assay to identify small molecule antagonists of the thyroid receptor (TR) signaling pathway - cell viability counter screen (AID 743064); further: nearly all actives have a fitted effect of over 50% in size; further: potency means the concentration at half of the fitted maximal effect
Method in brief: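 In-well cytotoxicity read by CellTiter-Fluor (30 min, 37 C) following 23.5 h exposure of GH3 cells bearing a TRE-luciferase sensor. Compounds were added alongside 1 nM (final) T3 to drive TR transactivation.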

[6] = qHTS assay to identify small molecule antagonists of the thyroid receptor (TR) signaling pathway (AID 743065); further: nearly all actives have a fitted effect of over 55% in size; further: potency means the concentration at half of the fitted maximal effect
Method in brief: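 GH3.TRE-Luc rat pituitary cells carrying two TR response elements driving luciferase were plated for 4 h, given compound plus 1 nM T3 (final), and incubated 23.5 h at 37 C. ONE-Glo luminescence measured reporter inhibition; CellTiter-Fluor fluorescence tracked cytotoxicity.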

[7] = tested on: thyroid hormone receptor (rat, GH3 cells); assay: qHTS assay to identify small molecule agonists of the thyroid receptor (TR) signaling pathway (AID 743066; calls by dose curve)
[8] = target: Estrogen receptor (Homo sapiens) (UniProt P03372); assay: qHTS assay to identify small molecule antagonists of the estrogen receptor alpha (ER-alpha) signaling pathway (AID 743069; active means well fitted curve in the direction sought with a large enough effect in the signal ratio in the repeat runs, not every such curve was filed as active; inconclusive means weak or mixed curves, or effect the other way; inactive means no such curve, though single readings can be large or run the other way; the % refers to the signal ratio; further: potency means the concentration at half of the fitted maximal effect)
Sequence of Estrogen receptor (Homo sapiens) (P03372 whole entry, looked up): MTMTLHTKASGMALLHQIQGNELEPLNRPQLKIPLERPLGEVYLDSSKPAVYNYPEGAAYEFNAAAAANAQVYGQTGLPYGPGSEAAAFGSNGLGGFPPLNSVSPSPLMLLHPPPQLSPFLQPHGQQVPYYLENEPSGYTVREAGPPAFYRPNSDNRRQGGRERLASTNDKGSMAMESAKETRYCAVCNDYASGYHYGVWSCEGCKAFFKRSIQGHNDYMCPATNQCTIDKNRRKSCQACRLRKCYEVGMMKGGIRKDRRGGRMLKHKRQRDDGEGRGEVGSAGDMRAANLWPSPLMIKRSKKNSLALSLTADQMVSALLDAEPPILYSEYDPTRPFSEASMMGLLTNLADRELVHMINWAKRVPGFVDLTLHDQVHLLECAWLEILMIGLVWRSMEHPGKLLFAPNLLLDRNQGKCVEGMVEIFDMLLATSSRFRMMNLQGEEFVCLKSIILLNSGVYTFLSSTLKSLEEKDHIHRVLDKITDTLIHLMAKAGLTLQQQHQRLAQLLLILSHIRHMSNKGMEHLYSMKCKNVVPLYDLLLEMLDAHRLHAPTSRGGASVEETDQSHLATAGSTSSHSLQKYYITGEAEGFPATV
Method in brief: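 HEK293 cells stably carrying an ER-alpha-UAS-bla beta-lactamase reporter were pre-cultured overnight in 2% charcoal-stripped FBS medium. Test compounds in DMSO were added together with 17beta-estradiol for 18 hr at 37C. Read-out was fluorescence after 2 hr with LiveBLAzer B/G FRET substrate at room temperature.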

[9] = target: Estrogen receptor (Homo sapiens) (UniProt P03372); assay: qHTS assay to identify small molecule agonists of the estrogen receptor alpha (ER-alpha) signaling pathway (AID 743075; calls by dose curve; further: potency means the concentration at half of the fitted maximal effect)
[10] = qHTS assay to identify small molecule antagonists of the estrogen receptor alpha (ER-alpha) signaling pathway using the BG1 cell line - cell viability counter screen (AID 743081);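 further: compound given together with 17beta-estradiol as the ER stimulus; nearly all actives have a fitted effect of over 45% in size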; further: potency means the concentration at half of the fitted maximal effect
Aromatase (Homo sapiens) = Aromatase (Homo sapiens) (UniProt P11511); assay: qHTS assay to identify aromatase inhibitors (AID 743083); further: nearly all actives have a fitted effect of over 55% in size; further: potency means the concentration at half of the fitted maximal effect
Sequence of Aromatase (Homo sapiens) (P11511 whole entry, looked up): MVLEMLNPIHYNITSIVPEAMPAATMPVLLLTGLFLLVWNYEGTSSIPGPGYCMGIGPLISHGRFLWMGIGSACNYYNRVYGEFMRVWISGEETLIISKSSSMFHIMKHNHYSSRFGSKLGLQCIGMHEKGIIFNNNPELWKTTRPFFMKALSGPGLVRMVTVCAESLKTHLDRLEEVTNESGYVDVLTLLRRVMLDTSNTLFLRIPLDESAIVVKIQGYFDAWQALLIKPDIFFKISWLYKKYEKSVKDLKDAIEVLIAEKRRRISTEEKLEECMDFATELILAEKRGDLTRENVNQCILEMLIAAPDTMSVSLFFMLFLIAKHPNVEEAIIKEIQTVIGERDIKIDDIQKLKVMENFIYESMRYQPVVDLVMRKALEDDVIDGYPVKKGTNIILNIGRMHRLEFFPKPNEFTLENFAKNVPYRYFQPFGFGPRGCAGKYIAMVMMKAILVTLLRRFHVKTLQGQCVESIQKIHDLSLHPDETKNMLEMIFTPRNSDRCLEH

[11] = qHTS assay to identify aromatase inhibitors - cell viability counter screen (AID 743084);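 further: cells stimulated with testosterone during compound exposure; nearly all actives have a fitted effect of over 55% in size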; further: potency means the concentration at half of the fitted maximal effect
[12] = qHTS assay to identify small molecule antagonists of the glucocorticoid receptor (GR) signaling pathway - cell viability counter screen (AID 720693); further: nearly all actives have a fitted effect of over 55% in size
[13] = qHTS assay to identify small molecule antagonists of the androgen receptor (AR) signaling pathway - cell viability counter screen (AID 743033; further: nearly all actives have a fitted effect of over 45% in size; further: potency means the concentration at half of the fitted maximal effect)
[14] = qHTS assay to identify small molecule antagonists of the estrogen receptor alpha (ER-alpha) signaling pathway - cell viability counter screen (AID 743074; calls by dose curve; further: nearly all actives have a fitted effect of over 45% in size)
[15] = target: Estrogen receptor (Homo sapiens) (UniProt P03372); assay: qHTS assay to identify small molecule agonists of the estrogen receptor alpha (ER-alpha) signaling pathway using the BG1 cell line (AID 743079); further: nearly all actives have a fitted effect of over 20% in size; further: potency means the concentration at half of the fitted maximal effect
[16] = qHTS assay to identify small molecule antagonists of the estrogen receptor alpha (ER-alpha) signaling pathway using the BG1 cell line (AID 743080; calls by dose curve;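 further: BG1 cells stimulated with 17beta-estradiol alongside compound; nearly all actives have a fitted effect of over 25% in size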; further: potency means the concentration at half of the fitted maximal effect)
Method in brief: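 Readout is ONE-Glo luminescence, taken 30 min at room temperature after reagent addition, preceded by a CellTiter-Fluor viability read; BG1-Luc-4E2 cells had received compound and 17beta-estradiol for 21.5 h at 37 C.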

[17] = target: Androgen receptor (Homo sapiens) (UniProt P10275); assay: qHTS assay to identify small molecule agonists of the androgen receptor (AR) signaling pathway using the MDA cell line (AID 743040; further: nearly all actives have a fitted effect of over 20% in size)
Sequence of Androgen receptor (Homo sapiens) (P10275 whole entry, looked up): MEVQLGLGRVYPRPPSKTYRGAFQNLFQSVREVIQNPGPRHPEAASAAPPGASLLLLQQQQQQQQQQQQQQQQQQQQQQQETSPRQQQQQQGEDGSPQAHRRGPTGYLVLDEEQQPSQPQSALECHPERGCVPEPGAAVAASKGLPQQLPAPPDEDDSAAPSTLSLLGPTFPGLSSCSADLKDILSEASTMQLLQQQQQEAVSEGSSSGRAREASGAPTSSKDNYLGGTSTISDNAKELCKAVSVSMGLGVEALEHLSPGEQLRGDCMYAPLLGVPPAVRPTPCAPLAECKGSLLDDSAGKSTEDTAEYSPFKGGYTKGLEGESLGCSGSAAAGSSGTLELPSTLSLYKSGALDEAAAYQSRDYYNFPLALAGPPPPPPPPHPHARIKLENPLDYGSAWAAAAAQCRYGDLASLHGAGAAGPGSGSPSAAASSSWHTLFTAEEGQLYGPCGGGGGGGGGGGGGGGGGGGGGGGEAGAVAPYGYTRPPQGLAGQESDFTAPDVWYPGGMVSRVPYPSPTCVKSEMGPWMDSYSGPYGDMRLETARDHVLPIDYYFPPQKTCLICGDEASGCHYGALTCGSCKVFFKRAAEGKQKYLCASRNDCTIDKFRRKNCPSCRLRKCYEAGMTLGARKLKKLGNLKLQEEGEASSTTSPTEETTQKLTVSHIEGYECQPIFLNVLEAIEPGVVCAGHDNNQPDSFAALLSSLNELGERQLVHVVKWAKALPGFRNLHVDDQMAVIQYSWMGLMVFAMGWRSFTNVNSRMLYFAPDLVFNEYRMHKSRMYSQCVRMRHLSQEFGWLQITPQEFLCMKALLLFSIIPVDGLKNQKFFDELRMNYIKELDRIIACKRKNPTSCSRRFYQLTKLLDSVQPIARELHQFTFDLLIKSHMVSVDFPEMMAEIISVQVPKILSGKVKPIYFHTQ
Method in brief: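 MDA-kb2 breast carcinoma cells stably carrying an MMTV-driven luciferase reporter (AR- and GR-responsive) were seeded and held 5 h at 37C, 0% CO2, then exposed to compounds in DMSO for 16 h. Luminescence was read 30 min after ONE-Glo addition.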

[18] = target: Androgen receptor (Homo sapiens) (UniProt P10275); assay: qHTS assay to identify small molecule antagonists of the androgen receptor (AR) signaling pathway using the MDA cell line (AID 743042; further: nearly all actives have a fitted effect of over 55% in size; further: potency means the concentration at half of the fitted maximal effect)
Method in brief: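 MDA-kb2 cells (human breast carcinoma, stably carrying an MMTV-luciferase reporter responsive to AR and GR) were plated at 3,000 cells/well and preincubated 5 hr at 37C, then given compound plus R1881 agonist for 16 h. ONE-Glo luminescence was read.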

SMILES | Potency [1] | Potency [2] | Potency [3] | Potency [4] | Potency [5] | Potency [6] | Potency [7] | Potency [8] | Potency [9] | Potency [10] | Potency (Aromatase (Homo sapiens)) | Potency [11] | Potency [12] | Potency [13] | Potency [14] | Potency [15] | Potency [16] | Potency [17] | Potency [18]
CCN(Cc1cccc(S(=O)(=O)O)c1)c1ccc(C(=C2C=CC(=[N+](CC)Cc3cccc(S(=O)(=O)O)c3)C=C2)c2ccccc2S(=O)(=O)[O-])cc1 | 15.4 µM (active) | 17.3 µM (active) | 15.4 µM (active) | 38.7 µM (active) | 34.5 µM (active) | 15.4 µM (active) | inactive | inactive | inactive | 38.7 µM (active) | 17.3 µM (active) | 13.7 µM (active) | – | – | – | – | – | – | –
CCN(Cc1cccc(S(=O)(=O)O)c1)c1ccc(C(=C2C=CC(=[N+](CC)Cc3cccc(S(=O)(=O)O)c3)C=C2)c2ccc(O)cc2S(=O)(=O)[O-])cc1 | 10.5 µM (active) | 9.32 µM (active) | 11.7 µM (active) | – | – | – | – | – | inactive | 33.1 µM (active) | 18.6 µM (active) | 29.5 µM (active) | – | – | – | – | – | – | –
Nc1ccc(N=Nc2ccc(N)cc2)cc1 | – | inactive | – | – | 24.3 µM (active) | inactive | inactive | inactive | inactive | – | inactive | – | inactive | inactive | inactive | inactive | inactive | – | –
O=C(CCS)OCC(COC(=O)CCS)(COC(=O)CCS)COC(=O)CCS | – | inactive | inactive | inactive | inactive | inactive | inactive | inactive | inactive | inactive | inactive | – | inactive | – | inactive | inactive | inactive | – | –
Cc1c(C2(c3cc(Br)c(O)c(Br)c3C)OS(=O)(=O)c3ccccc32)cc(Br)c(O)c1Br | 18.8 µM (active) | 18.8 µM (active) | 18.8 µM (active) | 23.6 µM (active) | – | 21 µM (active) | inactive | – | – | 11.8 µM (active) | 16.7 µM (active) | 18.8 µM (active) | – | 16.9 µM (active) | – | – | – | – | –
Cc1ccccc1S(N)(=O)=O | – | inactive | inactive | inactive | – | inactive | inactive | – | – | inactive | – | – | inactive | inactive | inactive | – | – | – | –
Nc1c(Cl)cc(Cl)cc1[N+](=O)[O-] | – | – | – | inactive | inactive | inactive | inactive | – | inactive | inactive | – | inactive | inactive | inactive | inactive | inactive | inactive | inactive | inactive
CC(C)(O)c1coc(S(=O)(=O)NC(=O)Nc2c3c(cc4c2CCC4)CCC3)c1 | – | – | – | inactive | inactive | inactive | inactive | – | – | inactive | inactive | inactive | inactive | inactive | inactive | – | – | – | –
CC/C=C\C/C=C\C/C=C\CCCCCCCC(=O)OCC | – | – | 70.1 µM (active) | inactive | inactive | – | inactive | – | – | inactive | – | – | inactive | inactive | inactive | – | – | – | –
c1ccc(CNc2ncnc3c2ncn3C2CCCCO2)cc1 (configuration not stated) | – | – | 61.1 µM (active) | inactive | inactive | inactive | inactive | inactive | inactive | inactive | inactive | inactive | inactive | inactive | inactive | 3.44 µM (active) | – | – | –
Nc1nc2ccc(OC(F)(F)F)cc2s1 | – | – | – | inactive | inactive | 21.1 µM (active) | inactive | inactive | – | inactive | inactive | inactive | inactive | – | inactive | 5.96 µM (active) | – | – | –
COc1ccc(CCN(C)CCCN2CCc3cc(OC)c(OC)cc3CC2=O)cc1OC | – | inactive | inactive | inactive | – | inactive | inactive | – | inactive | inactive | inactive | inactive | inactive | – | inactive | inactive | inactive | – | –
O=C(c1ccccc1)c1ccc(O)cc1 | – | – | – | inactive | – | inactive | inactive | – | – | inactive | inactive | inactive | inactive | inactive | inactive | 9.8 µM (active) | – | inactive | inactive
CC(C)(C)C(O)/C=C/c1ccc2c(c1)OCO2 (configuration not stated) | – | – | – | inactive | inactive | inactive | inactive | – | inactive | – | inactive | inactive | inactive | inactive | inactive | – | inactive | – | –
CC(=O)Oc1cccc(O)c1 | inactive | inactive | inactive | inactive | inactive | inactive | inactive | inactive | inactive | inactive | inactive | inactive | – | inactive | inactive | inactive | – | – | –
Cc1ccc2c(c1[N+](=O)[O-])C(=O)c1ccccc1C2=O | – | – | 30 µM (active) | inactive | – | – | inactive | – | inactive | inactive | inactive | – | inactive | inactive | inactive | 3.78 µM (active) | – | – | –
CC(C)OC(=O)c1ccccc1C(=O)OC(C)C | – | 43.3 µM (active) | – | inactive | – | – | – | inactive | inactive | inactive | inactive | inactive | inactive | inactive | – | inactive | inactive | – | –
COC(=O)C1=C(C)NC(C)=C(C(=O)OC(C)(C)CN(C)CCC(c2ccccc2)c2ccccc2)C1c1cccc([N+](=O)[O-])c1 (configuration not stated) | 5.96 µM (active) | 6.68 µM (active) | 9.44 µM (active) | inactive | 8.41 µM (active) | 6.68 µM (active) | – | 10.7 µM [inhibitor] (active) | inactive | inactive | 18.8 µM (active) | inactive | – | inactive | – | – | 26.6 µM (active) | inactive | 29.8 µM (active)
CCN(CC)CCOC(=O)C(c1ccccc1)c1ccccc1 | – | – | – | inactive | – | – | inactive | – | – | inactive | inactive | inactive | inactive | inactive | – | – | – | – | –
O=C1c2ccccc2C(=O)c2c(O)ccc(O)c21 | – | inactive | 7.7 µM (active) | inactive | – | – | inactive | – | – | – | – | 38.6 µM (active) | – | inactive | inactive | – | – | – | –
[Cl][Nd]([Cl])[Cl] | – | inactive | inactive | inactive | inactive | inactive | inactive | – | inactive | inactive | inactive | inactive | inactive | – | inactive | inactive | inactive | – | –
COc1cc(OC)c2ccc(=O)oc2c1 | – | – | 68.6 µM (active) | inactive | – | inactive | inactive | inactive | inactive | – | inactive | inactive | inactive | inactive | inactive | inactive | inactive | inactive | inactive
Oc1ccc2c(c1)Cc1ccccc1-2 | – | – | – | inactive | – | – | inactive | – | 24.5 µM [activator] (active) | inactive | inactive | inactive | inactive | – | inactive | 13.7 µM (active) | – | – | –
O=C(O)c1cccc(C[C@@H]2COc3ccc(OCc4nc5cc(F)ccc5s4)cc3[C@@H]2O)c1 | – | 68.7 µM (active) | – | inactive | – | inactive | inactive | inactive | inactive | inactive | inactive | inactive | inactive | inactive | inactive | inactive | inactive | – | –
CS(=O)(=O)c1ccc([C@@H](C[C@H]2CCC(=O)C2)C(=O)Nc2cnccn2)cc1Cl | – | – | – | inactive | inactive | inactive | inactive | – | inactive | inactive | inactive | – | inactive | inactive | inactive | inactive | inactive | – | –
C=C(C)c1ccccc1 | inactive | inactive | inactive | inactive | inactive | inactive | inactive | – | – | inactive | – | – | – | – | inactive | – | – | – | –
CCCCCCCC/C=C\CCCCCCCC(=O)OCCO | – | 81 µM (active) | 72.2 µM (active) | inactive | – | – | inactive | inactive | inactive | inactive | inactive | inactive | – | inactive | inactive | inactive | inactive | – | –
O[C@@H](CNC[C@H](O)[C@H]1CCc2cc(F)ccc2O1)[C@@H]1CCc2cc(F)ccc2O1 | 6.68 µM (active) | 13.3 µM (active) | 11.9 µM (active) | – | 10.6 µM (active) | 9.44 µM (active) | – | 26.8 µM [inconclusive] (active) | inactive | – | 33.5 µM (active) | – | – | – | inactive | inactive | inactive | – | –
COc1cc(S(=O)(=O)Nc2ccccc2)c(OC)cc1N | – | – | inactive | inactive | – | inactive | inactive | inactive | inactive | inactive | inactive | inactive | inactive | inactive | – | inactive | inactive | – | –
